This is a sample that favours compounds with a hit; in the whole collection about 4.3% have one here.
NALP1 inh = NALP1 inflammasome inhibitors in reconstituted yeast, colorimetric, S. cerevisiae, triplicate retest | S. cerevisiae NALP1/ASC/caspase-1 growth, X-gal OD620, 72 h | inhibition, % at 10 µM | 0.61% of 280,000 active | AID 2071, 2009; in the data active = inhibition mostly above about 24%, no sharp cut-off; inactive = mostly below about 32%
dFosB act = activators of delta FosB homodimer, primary screen, biochemical, fluorescence polarization, TAMRA-CDK5 oligo, single point; 0.99% of 340,000 active; activation, % at 25 µM; Protein FosB (Mus musculus), P13346; AID 493131, 2011; purified delta FosB; percent of positive-control signal above neutral wells;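 active = mean activation above about 17%, with every replicate also reaching it, limit read from the data, passing the limit was not always enough; inconclusive = only one of the two conditions met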
NR3A LBD binder = binders of NR3A ligand-binding domain, primary screen, biophysical, differential scanning fluorimetry, uHTS; Glutamate receptor ionotropic, NMDA 3A (GRIN3A) ligand-binding domain; NR3A LBD differential scanning fluorimetry, Tm shift; 0% = protein alone, 100% = glycine-bound protein; Tm shift relative to glycine control, % at 25 µM; 2.5% of 340,000 active; AID 1259313, 2017;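 active = melting temperature shift of at least 10% of the positive control shift, at one fixed dose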
UBC13 polyUb = UBC13 polyubiquitin chain formation inhibitors, primary screen, biochemical, TR-FRET, uHTS; Ubiquitin-conjugating enzyme E2 N (Homo sapiens), P61088; inhibition, % at 20 µM; 0.47% of 330,000 active; in the data active = inhibition above about 45%, passing the limit was not always enough; inconclusive = no clear call, values can overlap the other calls
Target sequence (P61088 whole entry, looked up): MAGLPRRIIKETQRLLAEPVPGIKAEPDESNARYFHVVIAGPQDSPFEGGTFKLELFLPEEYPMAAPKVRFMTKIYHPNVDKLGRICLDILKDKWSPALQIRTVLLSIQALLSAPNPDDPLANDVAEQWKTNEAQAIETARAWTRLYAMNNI
CR mimetic SO = reduction of superoxide in aged yeast, primary screen, HTS. superoxide response (% of plate mean), % at 10 µM. S. cerevisiae aged cells, superoxide DHE fluorescence; active compounds read low. 0.18% of 330,000 active;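 active = superoxide response under a set limit, about three screen SD below normal, cut at about 65% in these data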;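 also: yeast aged for seven days with compound at 30 °C before DHE staining; 100% = average MFI of all compound-treated wells on the plate with controls excluded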
* = called active by the depositor; i = inactive; ? = inconclusive; / = no result shown.

SMILES | NALP1 inh | dFosB act | NR3A LBD binder | UBC13 polyUb | CR mimetic SO
O=C(CSc1ccsc1[N+](=O)[O-])Nc1cccc(F)c1 | 9 | -11 | 20* | / | /
O=S(=O)(NC1CC1)c1ccc(S(=O)(=O)N2CCN3CCCC3C2)cc1 (stereo not given) | -12 | -2 | 6 | -5 | 97
Cc1cccc(NCc2nc3ccccc3n2C)c1 | 65 | 2 | -4 | -7 | 99
CC(C)CCNC(=S)Nc1ccccn1 | 19 | -7 | -2 | 11 | 112
CCCCNc1nc(CC)c2c(c1C#N)CCCC2 | 41* | -2 | 3 | 0 | 94
COc1cc(/C=N/N2CCOCC2)ccc1OCc1ccc(Cl)cc1 | 2 | -17 | 22* | -8 | 111
O=C(COc1ccc(S(=O)(=O)N2CCOCC2)cc1)Nc1cccc([N+](=O)[O-])c1 | 14 | -5 | 19* | -6 | 90
Cc1ccc(-c2cc(C(=O)N3N=C(C(F)F)CC3(O)C(F)F)c3ccccc3n2)cc1C (stereo not given) | -15 | -24 | 35* | 6 | 100
Cc1cc(N/N=C/c2ccc(O)cc2O)nc(-c2ccccc2O)n1 | -4 | -2 | 35* | / | 82
O=C(CS(=O)(=O)c1ccccc1)Nc1nnc(Cc2ccccc2)s1 | 14 | -6 | 2 | -4 | 110
CCCCC(c1nnnn1CCOC)N1CCN(Cc2ccccc2)CC1 (stereo not given) | 6 | 1 | -1 | -6 | 93
Cc1ccc(OC(C)C(=O)Nc2ccc(C)c(S(=O)(=O)Nc3ccc(C)cc3C)c2)cc1 (stereo not given) | 27 | -7 | 12* | -1 | 103
O=C(O)/C=C/c1cn(-c2ccccc2)nc1-c1ccc2c(c1)OCCO2 | 2 | -4 | -3 | 2 | 98
CCCCN1CC(COCc2ccccc2)Oc2cccc(Oc3ccc(F)cc3)c2S1(=O)=O (stereo not given) | / | -13 | 13* | / | /
COc1ccc(N2C(=O)CC(Sc3ncn[nH]3)C2=O)c(OC)c1 (stereo not given) | 34 | 0 | -5 | -2 | 96
C=CCn1c(SCC(=O)Nc2ccc(N3CCOCC3)cc2)nnc1-c1ccncc1 | -15 | -5 | 0 | 1 | 94
COc1cc(-c2cc(C(=O)Nc3cc(S(=O)(=O)N4CCOCC4)ccc3O)c3ccccc3n2)cc(OC)c1OC | / | 3 | 7 | -2 | 87
Nc1nc(-c2ccccc2)nc2sc3c(c12)CCCC3 | 17 | -1 | 14* | 12 | 97
Cc1ccc(NC(=O)CCN2CCC(C)CC2)cc1 | 4 | 3 | 0 | -3 | 107
Cc1ccc(-c2ccnc(=S)[nH]2)cc1 | -14 | -8 | 10* | -5 | 125
O=S(=O)(c1ccc(F)cc1)n1ccc(-c2cccc(OCc3c(F)cccc3Cl)c2)n1 | 28* | -5 | 2 | / | 112
CN(C)c1ccc2nc3c(=O)[nH]c(=O)nc-3n(CC(O)C(O)C(O)CO)c2c1 (stereo not given) | 21 | 117* | -411 | i | 88
CCOc1ccc(N2C(=O)Nc3ccc(Br)cc3C2(O)C(=O)NC(C)C)cc1 (stereo not given) | -8 | -11 | 12* | 5 | 110
CCCC(=O)Nc1c(-c2ccccc2Cl)c(=O)c2ccccc2n1C | 12 | -4 | 1 | 3 | 94
CC(C)Oc1ccc(C(=O)Nc2ccc(Cl)c(S(=O)(=O)Nc3ccc(Cl)cc3)c2)cc1 | 24 | -14 | 20* | -12 | 94
SMILES | NALP1 inh | dFosB act | NR3A LBD binder | UBC13 polyUb | CR mimetic SO
CC(=O)Nc1ccc2nc(NC(=O)COc3ccc([N+](=O)[O-])cc3)sc2c1 | 25 | 4 | 1 | 0 | 95
CC(=O)Nc1ccc(NC(=O)CSc2nnnn2-c2ccc3c(c2)OCCO3)cc1 | 12 | 87* | -2 | 1 | 104
COc1ccc(N2CCN(C(CNC(=O)C(=O)NCC3CCCO3)c3ccco3)CC2)cc1 (stereo not given) | 0 | -10 | 10* | -10 | 88
O=S1(=O)N=C(Nc2ccc(O)cc2)c2ccccc21 | 12 | -5 | 19* | 2 | 99
COc1ccc(C2CCCN2C(=S)Nc2cccc(C)c2C)cc1OC (stereo not given) | -5 | -5 | -1 | 5 | 83
Cc1ccc(NC(=O)CN(C)S(=O)(=O)c2cccc3cccnc23)cc1C | 4 | -11 | -5 | 2 | 89
COc1cc2c(=O)n(Cc3ccco3)c(=O)n(CC(=O)c3ccc(Br)cc3)c2cc1OC | 11 | -3 | 14* | -1 | 85
Cc1ncsc1C(=O)Nc1cccc(C(F)(F)F)c1 | 19 | -2 | 27* | 2 | 89

From PubChem BioAssay
